The record followed here is PubChem BioAssay (NCI).

Each structure is given as a SMILES string. The panel holds about 83,000 compounds, 20% with a hit somewhere; the sample as a whole holds those more often.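 Single-dose data. Exposure time 48 hours. Values below 10 considered active.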 A number with no mark means an inactive call. Active and inactive are the calls of the source.

Test systems include T-47D breast; BT-549 breast; MDA-MB-435 melanoma; SW-620 colon; MCF7 breast; HCT-116 colon; HCC-2998 colon; KM12 colon.
What all share (assay): NCI-60 one-dose screen, 48 h (100 = growth as untreated, 0 = no growth, -100 = all killed)
Conditions in all cases: 10 µM unless noted

`C#CCOc1cccc(-c2ncc3cc(NC(=O)CCl)ccc3n2)c1`: the growth with T-47D breast was -26.7% (active); in the experiment with BT-549 breast, -49.3% (active); with MDA-MB-435 melanoma, 2.74% (active); with SW-620 colon, -58.3% (active); with MCF7 breast, -21.6% (active); in the experiment with HCT-116 colon, -26.9% (active). In addition, the figures for the growth with HCC-2998 colon and in the experiment with KM12 colon were -7.49% (active) and 14.2%, respectively.
As to `CN1CCN(Cc2ccc(NC(=O)c3cncc(C#Cc4cncc5ncccc45)c3)cc2C(F)(F)F)CC1`, the growth in the experiment on T-47D breast is 60.9%; with BT-549 breast, 38.6%; with MDA-MB-435 melanoma, 10.6%; in the experiment with SW-620 colon, -26.7% (active); in the experiment with MCF7 breast it was 13.7%; with HCT-116 colon, -58.3% (active). In addition, the growth was 13.9% with HCC-2998 colon and 10.7% in the experiment on KM12 colon.
For `COc1cc(/C=C/c2cc(/C=C/c3ccc(O)c(OC)c3)n(C(=O)Nc3ccc(F)cc3)n2)ccc1O`, the growth in the experiment on T-47D breast is 31.1%; in the experiment with BT-549 breast it was -8.33% (active); in the experiment on MDA-MB-435 melanoma, -2.32% (active); with SW-620 colon, 10.5%; with MCF7 breast, 9.49% (active); with HCT-116 colon, 4.95% (active). The growth in the experiment with HCC-2998 colon was 6.92% (active); in the experiment on KM12 colon it was 2.44% (active).
As to `CS(=O)(=O)Cc1cnc(C2OCCO2)s1`, the growth in the experiment on T-47D breast is 129%; in the experiment on BT-549 breast, 97.6%; in the experiment on MDA-MB-435 melanoma it was 109%; in the experiment on SW-620 colon, 113%; in the experiment on MCF7 breast, 96.4%; in the experiment with HCT-116 colon it was 98.8%. Besides, the values for the growth with HCC-2998 colon and in the experiment with KM12 colon were 107% and 88.9%, respectively.
Take `CCOC(=O)c1c(NC(=O)c2ccc(C(C)(C)C)cc2)sc2cc(O)ccc12`: the growth in the experiment with T-47D breast was 82.7%; with BT-549 breast it was 94.7%; with MDA-MB-435 melanoma, 97.4%; with SW-620 colon, 91.7%; with MCF7 breast, 88.4%; in the experiment with HCT-116 colon, 92.7%. The values for the growth with HCC-2998 colon and in the experiment on KM12 colon were 104% and 86%, respectively.
On to `Nc1ccc([N+](=O)[O-])cc1N=C/C=C/c1ccccc1`, for which the growth is 66.2% in the experiment on T-47D breast; 55% with BT-549 breast; 5.57% (active) in the experiment with MDA-MB-435 melanoma; 35.3% in the experiment with SW-620 colon; 51.5% with MCF7 breast; 67.2% in the experiment on HCT-116 colon. The growth in the experiment with HCC-2998 colon was 73%; in the experiment on KM12 colon it was 40.3%.
For the compound `Cc1c2cc[nH]c(=O)c2c(C)c2c1[nH]c1ccc(OC(=O)c3ccccc3)cc12`, the growth was 10.3% in the experiment on T-47D breast; 40.8% with BT-549 breast; 28% in the experiment on MDA-MB-435 melanoma; 28% in the experiment on SW-620 colon; 20.3% in the experiment with MCF7 breast; 22.7% in the experiment on HCT-116 colon. The growth in the experiment with HCC-2998 colon is 57.7%; in the experiment with KM12 colon it was 39%.
Regarding `Cc1nc2sc(C(=O)Nc3ccc(Cl)cc3)c(N)c2cc1C(O)c1ccccc1` (configuration not stated), the growth is 40.8% in the experiment with T-47D breast; 59.2% in the experiment on BT-549 breast; -12.6% (active) with MDA-MB-435 melanoma; 25.1% with SW-620 colon; 21.1% with MCF7 breast; 25.9% in the experiment with HCT-116 colon. For the same compound, the growth was 62.5% in the experiment on HCC-2998 colon and 21.7% with KM12 colon.
As to `O=S(=O)(c1ccccc1)N1CCCN(c2nc(-c3ccccc3)nc3nc(-c4ccccc4)oc23)CC1`, the growth in the experiment with T-47D breast is 99.4%; in the experiment on BT-549 breast, 107%; with MDA-MB-435 melanoma it was 102%; with SW-620 colon, 109%; with MCF7 breast, 90.8%; with HCT-116 colon, 89.5%. Moreover, the growth in the experiment on HCC-2998 colon is 108%; in the experiment with KM12 colon it was 113%.
Take `COc1ccc(/C=C/C(=O)c2ccc(Nc3nc(Nc4ccc(F)cc4)nc(Nc4ccc(Cl)cc4)n3)cc2)cc1`: the growth in the experiment on T-47D breast is 67.3%; in the experiment on BT-549 breast, 116%; in the experiment with MDA-MB-435 melanoma, 97.3%; with SW-620 colon, 104%; in the experiment with MCF7 breast it was 72.2%; in the experiment with HCT-116 colon, 91.8%. The growth in the experiment with HCC-2998 colon was 51.3%; in the experiment with KM12 colon, 166%.
As to `Nc1c(C(=O)Nc2ccncc2)sc2nc3c(cc12)CCCCC3`, the growth was 25.7% in the experiment with T-47D breast; 50.4% in the experiment on BT-549 breast; 67% with MDA-MB-435 melanoma; 105% with SW-620 colon; 58.5% with MCF7 breast; 66.4% in the experiment with HCT-116 colon. Also, the values for the growth with HCC-2998 colon and in the experiment on KM12 colon were 85.3% and 75.6%, respectively.
Turning to `COc1ccc(C2C(C#N)=C(N)Oc3c2sc2c(Br)cccc32)cc1` (configuration not stated), the growth is 27.2% in the experiment with T-47D breast; 34.4% with BT-549 breast; -18.1% (active) with MDA-MB-435 melanoma; 32% with SW-620 colon; 13.1% with MCF7 breast; 22.4% with HCT-116 colon. Moreover, the growth with HCC-2998 colon is 56.8%; in the experiment with KM12 colon it was 27.5%.
Take `C=CC(=O)NCCOc1cccc(Nc2cc(NCCCNC(=O)C3CCC3)c(Br)cn2)c1`: the growth was -10.5% (active) in the experiment on T-47D breast; -59.5% (active) in the experiment on BT-549 breast; -1.47% (active) in the experiment with MDA-MB-435 melanoma; 2.26% (active) with SW-620 colon; 1.91% (active) in the experiment on MCF7 breast; 4.97% (active) in the experiment on HCT-116 colon. Further, the results for the growth with HCC-2998 colon and in the experiment on KM12 colon were -43.7% (active) and 5.83% (active), respectively.
For `COc1ccc2c(O)c(/C=C3\N=Nc4ccccc43)oc2c1C[C@H]1CCNC[C@H]1F`, the growth with T-47D breast is 83.3%; in the experiment on BT-549 breast it was 71.2%; in the experiment on MDA-MB-435 melanoma, 35.4%; in the experiment with SW-620 colon it was 15.6%; with MCF7 breast it was 12.1%; in the experiment with HCT-116 colon, 26.7%. The growth in the experiment on HCC-2998 colon was 49.7%; in the experiment with KM12 colon, 2.5% (active).
